Results filed as inconclusive are left out. Active and inactive are the calls of the source. Calls follow the shape of the dose curve; as a rule, active = well fitted inhibition curve with a large enough effect; inconclusive = small, poorly fitted or top-dose-only effect; inactive = flat fitted curve, though single readings scatter.
The compounds below were run against Luciferin 4-monooxygenase (Photinus pyralis) (UniProt P08659) (assay: FLuc inhibitory activity for the follow-up compounds in a biochemical assay with Km concentrations of substrate and 500microM CoASH). Conditions: purified FLuc, Km substrates + 500 uM CoASH, luminescence; series mostly up to 57.5 µM.
Outline: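 Twelve-point compound titrations (final ~60uM to 0.3nM) added to substrate mix of 10uM luciferin, 10uM ATP, 500 uM CoASH at pH 7.5, then 10nM firefly luciferase enzyme. Light output imaged directly.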

Luciferin 4-monooxygenase (Photinus pyralis), sequence (P08659 whole entry, looked up): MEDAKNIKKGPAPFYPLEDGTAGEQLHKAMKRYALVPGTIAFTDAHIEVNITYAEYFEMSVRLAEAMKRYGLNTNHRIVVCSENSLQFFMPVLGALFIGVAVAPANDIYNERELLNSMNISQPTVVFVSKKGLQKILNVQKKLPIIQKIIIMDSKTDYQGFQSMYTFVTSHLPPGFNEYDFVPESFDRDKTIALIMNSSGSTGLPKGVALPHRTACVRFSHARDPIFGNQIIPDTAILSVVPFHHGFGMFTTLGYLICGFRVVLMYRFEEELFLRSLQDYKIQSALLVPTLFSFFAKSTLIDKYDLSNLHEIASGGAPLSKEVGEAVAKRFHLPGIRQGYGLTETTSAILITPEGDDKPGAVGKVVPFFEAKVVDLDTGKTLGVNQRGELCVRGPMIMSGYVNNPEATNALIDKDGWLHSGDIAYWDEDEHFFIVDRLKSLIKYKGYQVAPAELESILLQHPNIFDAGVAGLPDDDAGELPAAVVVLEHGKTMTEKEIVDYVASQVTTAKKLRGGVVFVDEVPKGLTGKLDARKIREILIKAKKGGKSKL

| Compound | Potency |
| --- | --- |
| O=C(Nc1ccccc1C(=O)O)c1ccc(NC(=O)C2CCCO2)cc1 (stereo not given) | 5.8 µM (active) |
| Cc1cccc(NS(=O)(=O)c2cccc(C(=O)Nc3cccc(C(=O)O)c3)c2)c1 | inactive |
| Nc1ccccc1-c1nc2ccccc2s1 | 3.26 µM (active) |
| O=C(Nc1ccccc1C(=O)O)c1cccc(NC(=O)c2ccccc2Br)c1 | 14.6 µM (active) |
| Cc1c(NC(=O)c2cc(-n3cnnc3)ccc2Cl)cccc1-c1nc2ccccc2s1 | 0.231 µM (active) |
